Measurements as given in ChEMBL document CHEMBL1157539, “Thousands of chemical starting points for antimalarial lead identification” (Nature, 2010).

How the values were obtained:
Assay type in all cases: functional
Plasmodium falciparum [1] = test: GSK_TCMDC: Inhibition of Plasmodium falciparum 3D7 in whole red blood cells, using parasite LDH activity as an index of growth. Test compounds present at 2uM
Plasmodium falciparum [2] = test: GSK_TCMDC: Inhibition of Plasmodium falciparum Dd2 in whole red blood cells, using parasite LDH activity as an index of growth. Test compounds present at 2uM
HepG2 = test: GSK_TCMDC: Percent inhibition of human HepG2 cell line. Test compounds present at 10uM.

| SMILES | Inhibition (Plasmodium falciparum [1]) [%] | Inhibition (Plasmodium falciparum [2]) [%] | Inhibition (HepG2) [%] |
| --- | --- | --- | --- |
| CSC1=NC(=Nc2c(C)cccc2C)C2(CCC(C(C)(C)C)CC2)N1c1ccc(O)cc1.I (stereo not given) | 97 | 93 | 5 |
| Cc1cc(N[C@@H](Cc2ccccc2)C(=O)Nc2ccccc2)nc(NCCc2cccnc2)n1.O=C(O)C(F)(F)F | 95 | 57 | 32 |
| CCn1c(-c2nonc2N)nc2c(-c3ccccc3)ncc(OCCCCNCCc3ncc[nH]3)c21.O=C(O)C(F)(F)F | 92 | 42 | 34 |
| O=C(Cc1c[nH]cn1)Nc1cccc(-c2ccc(-c3nc4cc(F)ccc4[nH]3)cc2)c1 | 100 | 84 | 4 |
| O=C(COc1ccc(Cl)c(Cl)c1)NCCCCCN1CCCN(C(=O)Nc2cc(Cl)cc(Cl)c2)CC1.O=C(O)C(F)(F)F | 89 | 1 | 44 |
| CC(C)CNC(=S)N1CCCN(c2nc3ccc(Cl)cc3s2)CC1 | 95 | 11 | 28 |
| CN1CCC(c2c[nH]c3ccc(NC(=O)Nc4ccc(-c5ccncc5)c(Cl)c4Cl)cc23)CC1 | 100 | 19 | 27 |
| O=C(Nc1cccc(CN2CCCN(Cc3ccc(O)cc3)CC2)c1)c1ccc2ccccc2c1.O=C(O)C(F)(F)F | 100 | 78 | 20 |
| CCOc1c(CNCCCNc2cc(O)c3ccccc3n2)cc(Br)cc1OC | 80 | 18 | 10 |
| O=C(/C=C/c1ccc(Cl)c(Cl)c1)N1CCN(C(=O)Nc2cccc(C(F)(F)F)c2)CC1 | 99 | 100 | 53 |
